Test results as given in PMC7862700, “An all-to-all approach to the identification of sequence-specific readers for epigenetic DNA modifications on cytosine”.

Columns and labels:
Experiment in all cases: DAPPL (digital affinity profiling via proximity ligation, sequencing); 10 mM Tris-HCl pH 7.5, 50 mM NaCl, 1 mM DTT, 4% glycerol, room temperature, 30 min; GST-TFs on glutathione beads, 16-mer random dsDNA library, 0.1% formaldehyde crosslink after washing; high values mean tight binding
Conditions in all cases: protein: recombinant; tags: N-terminal GST; dsDNA, one strand shown
ELK4 = target: T1, ELK4 (Homo sapiens, UniProt P28324-2 1-405)
T1 sequence: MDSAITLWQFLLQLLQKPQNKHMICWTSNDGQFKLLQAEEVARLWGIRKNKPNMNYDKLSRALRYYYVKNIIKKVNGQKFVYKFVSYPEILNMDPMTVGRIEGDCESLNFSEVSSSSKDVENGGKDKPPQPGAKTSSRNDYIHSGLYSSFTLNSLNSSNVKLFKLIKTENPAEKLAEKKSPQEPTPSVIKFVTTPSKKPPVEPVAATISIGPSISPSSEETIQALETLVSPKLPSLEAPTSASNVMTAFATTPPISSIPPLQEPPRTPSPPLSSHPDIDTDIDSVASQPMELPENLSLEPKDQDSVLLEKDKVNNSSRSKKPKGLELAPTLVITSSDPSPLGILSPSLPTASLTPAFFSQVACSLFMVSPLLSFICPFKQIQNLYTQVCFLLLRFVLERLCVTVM
Summary of the method: (§1)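 Pools were built from human transcription factors expressed in yeast as GST fusions, captured on glutathione beads and DNA-barcoded, along with a tag-only sample. Incubation with 200 nmole of a 16-mer random double-stranded DNA library lasted 30 min at room temperature in Tris/NaCl/DTT/glycerol buffer, and was followed by washing, 0.1% formaldehyde crosslinking, proximity ligation, PCR amplification and Illumina NextSeq500 sequencing. Binding signal is the quotient of each hexamer's read frequency for a factor and its frequency for the tag-only sample.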

ELK1 = target: T2, ELK1 (Homo sapiens, UniProt P19419 1-428)
T2 sequence: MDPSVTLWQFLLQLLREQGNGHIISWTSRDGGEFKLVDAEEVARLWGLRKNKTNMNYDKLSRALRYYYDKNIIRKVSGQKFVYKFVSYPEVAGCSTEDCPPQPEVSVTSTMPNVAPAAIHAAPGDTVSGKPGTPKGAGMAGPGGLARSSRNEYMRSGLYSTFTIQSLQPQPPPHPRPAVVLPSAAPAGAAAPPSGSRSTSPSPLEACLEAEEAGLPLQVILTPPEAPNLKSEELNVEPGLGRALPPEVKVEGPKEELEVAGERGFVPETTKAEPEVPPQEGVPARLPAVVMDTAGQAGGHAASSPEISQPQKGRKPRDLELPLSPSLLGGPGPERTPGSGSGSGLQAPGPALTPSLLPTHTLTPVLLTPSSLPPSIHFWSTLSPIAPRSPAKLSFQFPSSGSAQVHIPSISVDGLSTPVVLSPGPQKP
Summary of the method: as §1

ELF4 = ELF4 (Homo sapiens, UniProt Q99607 1-663)
Summary of the method: as §1

ETV2 = target: T3, ETV2 (Homo sapiens, UniProt O00321 1-342)
T3 sequence: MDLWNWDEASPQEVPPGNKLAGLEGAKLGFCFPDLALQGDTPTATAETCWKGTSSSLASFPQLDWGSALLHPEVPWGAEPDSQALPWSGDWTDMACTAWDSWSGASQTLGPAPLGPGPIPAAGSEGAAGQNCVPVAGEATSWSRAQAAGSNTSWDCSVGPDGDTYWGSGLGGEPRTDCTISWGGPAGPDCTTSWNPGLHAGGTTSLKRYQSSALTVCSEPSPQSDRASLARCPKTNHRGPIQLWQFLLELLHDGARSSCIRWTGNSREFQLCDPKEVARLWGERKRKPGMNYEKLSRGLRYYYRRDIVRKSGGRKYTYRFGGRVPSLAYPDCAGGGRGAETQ
Summary of the method: as §1

ETV6 = ETV6 (Homo sapiens, UniProt P41212 1-452)
Summary of the method: as §1

GABPA = target: T4, GABPA (Homo sapiens, UniProt Q06546 1-454)
T4 sequence: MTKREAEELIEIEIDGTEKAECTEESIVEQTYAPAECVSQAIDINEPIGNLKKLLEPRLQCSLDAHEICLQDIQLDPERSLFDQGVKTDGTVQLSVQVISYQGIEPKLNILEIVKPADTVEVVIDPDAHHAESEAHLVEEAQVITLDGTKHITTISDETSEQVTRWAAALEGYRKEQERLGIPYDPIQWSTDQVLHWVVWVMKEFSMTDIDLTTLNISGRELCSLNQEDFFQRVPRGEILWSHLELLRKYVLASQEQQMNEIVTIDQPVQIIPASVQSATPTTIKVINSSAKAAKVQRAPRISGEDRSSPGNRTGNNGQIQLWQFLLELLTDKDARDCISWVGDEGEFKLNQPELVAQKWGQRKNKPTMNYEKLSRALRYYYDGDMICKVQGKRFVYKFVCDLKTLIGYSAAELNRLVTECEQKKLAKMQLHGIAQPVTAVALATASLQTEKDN
Summary of the method: as §1

ELF1 = ELF1 (Homo sapiens, UniProt P32519 1-619)
Summary of the method: as §1

ELK3 = target: T5, ELK3 (Homo sapiens, UniProt P41970 1-407)
T5 sequence: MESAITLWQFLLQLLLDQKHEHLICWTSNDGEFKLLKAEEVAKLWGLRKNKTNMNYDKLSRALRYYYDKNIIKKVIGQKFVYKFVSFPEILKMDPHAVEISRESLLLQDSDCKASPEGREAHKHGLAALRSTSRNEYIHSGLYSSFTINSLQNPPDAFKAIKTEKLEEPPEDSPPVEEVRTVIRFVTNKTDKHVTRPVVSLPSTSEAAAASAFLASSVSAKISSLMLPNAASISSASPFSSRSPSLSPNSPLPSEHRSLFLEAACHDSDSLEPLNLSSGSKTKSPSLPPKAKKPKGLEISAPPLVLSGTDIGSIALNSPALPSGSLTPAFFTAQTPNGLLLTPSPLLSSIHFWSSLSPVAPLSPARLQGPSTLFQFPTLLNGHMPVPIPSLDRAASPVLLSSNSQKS
Summary of the method: as §1

ERF = target: T6, ERF (Homo sapiens, UniProt P50548 1-548)
T6 sequence: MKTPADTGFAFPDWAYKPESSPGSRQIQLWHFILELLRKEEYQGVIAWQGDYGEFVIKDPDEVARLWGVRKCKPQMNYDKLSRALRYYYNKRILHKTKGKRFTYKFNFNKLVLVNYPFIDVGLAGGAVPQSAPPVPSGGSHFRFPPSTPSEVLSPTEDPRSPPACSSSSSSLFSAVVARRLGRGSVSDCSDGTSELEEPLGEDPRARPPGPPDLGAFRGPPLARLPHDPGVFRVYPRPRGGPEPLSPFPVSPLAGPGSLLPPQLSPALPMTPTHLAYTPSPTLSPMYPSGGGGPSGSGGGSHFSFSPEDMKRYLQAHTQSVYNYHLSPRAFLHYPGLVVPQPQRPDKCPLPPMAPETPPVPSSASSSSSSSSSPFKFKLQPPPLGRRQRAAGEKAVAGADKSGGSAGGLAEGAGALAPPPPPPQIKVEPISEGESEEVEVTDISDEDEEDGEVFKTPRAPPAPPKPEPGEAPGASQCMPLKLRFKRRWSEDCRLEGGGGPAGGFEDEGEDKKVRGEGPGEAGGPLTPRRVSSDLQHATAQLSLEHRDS
Summary of the method: as §1

EHF = target: T7, EHF (Homo sapiens, UniProt Q9NZC4 1-300)
T7 sequence: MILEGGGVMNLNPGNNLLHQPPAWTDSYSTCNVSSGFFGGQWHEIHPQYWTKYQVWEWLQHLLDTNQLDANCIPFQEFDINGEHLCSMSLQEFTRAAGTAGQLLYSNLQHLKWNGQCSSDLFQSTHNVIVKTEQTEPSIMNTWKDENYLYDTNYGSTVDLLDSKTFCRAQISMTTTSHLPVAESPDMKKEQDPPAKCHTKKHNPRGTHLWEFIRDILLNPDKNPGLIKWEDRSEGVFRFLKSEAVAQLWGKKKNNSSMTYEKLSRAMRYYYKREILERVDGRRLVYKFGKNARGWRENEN
Summary of the method: as §1

ETV7 = target: T8, ETV7 (Homo sapiens, UniProt Q9Y603 1-341)
T8 sequence: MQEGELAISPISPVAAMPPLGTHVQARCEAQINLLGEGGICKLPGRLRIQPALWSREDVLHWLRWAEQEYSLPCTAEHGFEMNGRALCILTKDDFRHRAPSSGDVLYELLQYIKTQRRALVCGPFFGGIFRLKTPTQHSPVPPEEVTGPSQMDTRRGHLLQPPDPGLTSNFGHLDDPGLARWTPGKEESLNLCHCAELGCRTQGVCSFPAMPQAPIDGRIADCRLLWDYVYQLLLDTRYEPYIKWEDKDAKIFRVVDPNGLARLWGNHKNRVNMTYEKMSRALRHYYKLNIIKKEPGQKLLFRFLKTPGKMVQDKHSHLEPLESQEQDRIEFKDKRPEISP
Summary of the method: as §1

ETV3 = target: T9, ETV3 (Homo sapiens, UniProt P41162-2 1-143)
T9 sequence: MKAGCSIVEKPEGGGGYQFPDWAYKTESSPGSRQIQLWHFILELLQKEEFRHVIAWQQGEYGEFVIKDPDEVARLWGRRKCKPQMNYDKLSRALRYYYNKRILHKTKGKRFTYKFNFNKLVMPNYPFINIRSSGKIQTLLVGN
Summary of the method: as §1

Sequence of ELF4 (Q99607 whole entry): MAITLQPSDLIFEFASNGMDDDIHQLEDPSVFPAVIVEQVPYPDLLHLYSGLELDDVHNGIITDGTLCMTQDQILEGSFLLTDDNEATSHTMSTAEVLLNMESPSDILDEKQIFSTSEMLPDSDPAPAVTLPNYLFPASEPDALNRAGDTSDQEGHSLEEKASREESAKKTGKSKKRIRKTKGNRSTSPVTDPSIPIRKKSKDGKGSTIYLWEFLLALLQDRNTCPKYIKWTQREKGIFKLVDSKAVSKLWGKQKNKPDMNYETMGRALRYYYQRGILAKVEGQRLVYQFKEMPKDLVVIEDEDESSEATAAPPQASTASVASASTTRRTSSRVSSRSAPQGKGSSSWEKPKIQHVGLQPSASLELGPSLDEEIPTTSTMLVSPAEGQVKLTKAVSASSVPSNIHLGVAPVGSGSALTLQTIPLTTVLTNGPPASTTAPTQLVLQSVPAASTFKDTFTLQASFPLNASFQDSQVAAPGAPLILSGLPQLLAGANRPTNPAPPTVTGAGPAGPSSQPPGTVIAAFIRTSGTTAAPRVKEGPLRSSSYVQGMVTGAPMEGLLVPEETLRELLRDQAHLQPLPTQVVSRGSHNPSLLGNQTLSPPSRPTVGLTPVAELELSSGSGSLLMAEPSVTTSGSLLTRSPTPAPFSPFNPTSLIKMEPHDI
Sequence of ETV6 (P41212 whole entry): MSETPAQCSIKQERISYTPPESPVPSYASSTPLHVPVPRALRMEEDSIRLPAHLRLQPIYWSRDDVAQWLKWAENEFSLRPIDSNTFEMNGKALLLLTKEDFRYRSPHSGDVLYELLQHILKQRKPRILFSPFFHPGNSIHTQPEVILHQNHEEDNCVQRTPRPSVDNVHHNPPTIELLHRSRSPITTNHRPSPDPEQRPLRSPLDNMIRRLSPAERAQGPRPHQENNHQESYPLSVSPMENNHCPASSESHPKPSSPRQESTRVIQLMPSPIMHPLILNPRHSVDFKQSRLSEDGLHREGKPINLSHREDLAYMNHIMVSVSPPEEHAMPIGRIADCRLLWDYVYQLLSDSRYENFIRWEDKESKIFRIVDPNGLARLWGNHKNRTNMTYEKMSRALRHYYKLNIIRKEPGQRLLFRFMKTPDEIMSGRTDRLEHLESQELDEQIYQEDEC
Sequence of ELF1 (P32519 whole entry): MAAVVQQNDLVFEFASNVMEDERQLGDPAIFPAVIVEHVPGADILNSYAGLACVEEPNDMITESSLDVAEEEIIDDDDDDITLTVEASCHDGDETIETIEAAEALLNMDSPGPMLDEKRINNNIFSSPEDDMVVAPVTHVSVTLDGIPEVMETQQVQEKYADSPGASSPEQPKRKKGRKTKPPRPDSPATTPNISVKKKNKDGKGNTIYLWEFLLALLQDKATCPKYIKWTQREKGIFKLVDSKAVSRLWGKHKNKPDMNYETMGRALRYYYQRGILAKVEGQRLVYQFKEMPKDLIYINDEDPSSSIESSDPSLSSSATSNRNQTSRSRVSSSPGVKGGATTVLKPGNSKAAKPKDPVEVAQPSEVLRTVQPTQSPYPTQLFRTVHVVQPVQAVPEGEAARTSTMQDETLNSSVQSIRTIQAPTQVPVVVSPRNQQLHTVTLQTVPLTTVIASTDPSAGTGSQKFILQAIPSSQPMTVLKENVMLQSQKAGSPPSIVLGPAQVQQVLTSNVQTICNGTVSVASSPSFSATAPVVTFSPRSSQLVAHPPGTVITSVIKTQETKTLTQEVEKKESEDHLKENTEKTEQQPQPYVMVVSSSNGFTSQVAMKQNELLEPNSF

GTTGAA
binding signal (ELK4): 1.01 fold enrichment (6-mer frequency, TF over GST control)

AACGGT
binding signal (ELK1): 1.06 fold enrichment (6-mer frequency, TF over GST control)
binding signal (ELF4): 1.03 fold enrichment (6-mer frequency, TF over GST control)
binding signal (ETV2): 1.05 fold enrichment (6-mer frequency, TF over GST control)
binding signal (ETV6): 1.01 fold enrichment (6-mer frequency, TF over GST control)

CGCACC
binding signal (GABPA): 1.03 fold enrichment (6-mer frequency, TF over GST control)
binding signal (ELF1): 1.03 fold enrichment (6-mer frequency, TF over GST control)
binding signal (ELK3): 1.05 fold enrichment (6-mer frequency, TF over GST control)
binding signal (ELF4): 1.03 fold enrichment (6-mer frequency, TF over GST control)
binding signal (ELK4): 1.13 fold enrichment (6-mer frequency, TF over GST control)
binding signal (ETV2): 1.1 fold enrichment (6-mer frequency, TF over GST control)
binding signal (ERF): 1.01 fold enrichment (6-mer frequency, TF over GST control)

CTGAGG
binding signal (ELK4): 1.02 fold enrichment (6-mer frequency, TF over GST control)

ACAGTT
binding signal (ELK4): 1.02 fold enrichment (6-mer frequency, TF over GST control)

AACAGA
binding signal (EHF): 1.06 fold enrichment (6-mer frequency, TF over GST control)
binding signal (ELF4): 1.02 fold enrichment (6-mer frequency, TF over GST control)
binding signal (ELK4): 1.1 fold enrichment (6-mer frequency, TF over GST control)
binding signal (ETV2): 1.01 fold enrichment (6-mer frequency, TF over GST control)
binding signal (ETV7): 1.02 fold enrichment (6-mer frequency, TF over GST control)
binding signal (ETV3): 1.01 fold enrichment (6-mer frequency, TF over GST control)
